Reference: PubChem BioAssay AID720597 (Broad Institute, 2013)
Potency and affinity values are given separately. A number with no mark means an inactive call.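 How the source made its calls: active means fitted half-maximal dose no more than twice the top valid tested dose, for compounds that lower signal; inconclusive means fit invalid, or curve flat with activity between -70 and -30; inactive means potency past limit, curve flat within ±30, or signal increasing.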

molecular target: NAD-dependent protein deacylase sirtuin-5, mitochondrial (Homo sapiens) (UniProt Q9NXA8); assay: blockers of sirtuin-5 peptide desuccinylation – biochemical, fluorescence imaging, cherry-pick, set 6, dose response (AID 720597); details: Purified SirT5, succinyl-peptide-AMC/trypsin fluorescence; series mostly up to 15 µM; activity change, negative = inhibition: at the top concentration;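 further: lower AMC signal can also come from blocking the trypsin step; 0% = median of neutral control wells and -100% = median of positive control wells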
Sequence (Q9NXA8 whole entry, looked up): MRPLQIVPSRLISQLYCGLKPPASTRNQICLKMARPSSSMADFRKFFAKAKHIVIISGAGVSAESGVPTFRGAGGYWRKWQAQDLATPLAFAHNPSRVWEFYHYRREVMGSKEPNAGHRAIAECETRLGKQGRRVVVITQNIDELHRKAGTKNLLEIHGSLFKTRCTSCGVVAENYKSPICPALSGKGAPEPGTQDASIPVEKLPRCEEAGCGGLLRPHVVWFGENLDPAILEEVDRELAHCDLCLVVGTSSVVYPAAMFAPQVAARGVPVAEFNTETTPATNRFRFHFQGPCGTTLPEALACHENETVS

Structure (SMILES) | activity change, negative = inhibition [%]
COc1ccc(S(=O)(=O)Nc2ccc3c(c2)C(=O)N([C@@H](C)CO)C[C@H](C)[C@@H](CN(C)S(=O)(=O)c2ccccc2)OCCCC[C@@H](C)O3)cc1 | 6.19
CCCC#Cc1ccc([C@H]2[C@H]3CN(S(=O)(=O)Cc4ccccc4)CCCCN3[C@H]2CO)cc1 | -16.6
Cc1noc(C)c1NC(=O)Nc1cccc2c1O[C@H](CN(C)Cc1ccc(Oc3ccccc3)cc1)[C@@H](C)CN([C@@H](C)CO)C2=O | 20.2
CCCN(C)C[C@@H]1Oc2cc(-c3ccccc3OC)ccc2S(=O)(=O)N([C@H](C)CO)C[C@@H]1C | 39
O=C(NCC[C@@H]1CC[C@H](NC(=O)C2CC2)[C@@H](CO)O1)c1cc(Cl)cc(Cl)c1 | -6.62
Cc1noc(C)c1NC(=O)Nc1ccc2c(c1)C(=O)N([C@H](C)CO)C[C@H](C)[C@@H](CN(C)C(=O)Nc1ccc(C(F)(F)F)cc1)OCCCC[C@H](C)O2 | 5.14
CC(=O)N(C)C[C@H]1Oc2ncc(C#CCC3CCCC3)cc2C(=O)N([C@@H](C)CO)C[C@H]1C | -16.3
C[C@H]1CN([C@@H](C)CO)C(=O)c2c(c3ccccc3n2C)-c2ccccc2CO[C@@H]1CN(C)Cc1cccc2c1OCCCO2 | -13.3
COc1cccc(S(=O)(=O)N(C)C[C@@H]2Oc3cc(C4=CCCCC4)ccc3S(=O)(=O)N([C@H](C)CO)C[C@@H]2C)c1 | 18.7
C[C@H]1CN([C@@H](C)CO)C(=O)Cc2cc(NS(=O)(=O)c3ccccc3)ccc2O[C@H]1CN(C)Cc1ccc(C(=O)Nc2ccccc2N)cc1 | -11.8
C[C@H]1CN([C@@H](C)CO)S(=O)(=O)c2ccc(/C=C/c3ccccc3)cc2O[C@H]1CN(C)Cc1ccccc1 | -5.16
Cc1ccc(S(=O)(=O)N(C)C[C@H]2OCc3ccccc3-c3c(n(C)c4ccccc34)C(=O)N([C@H](C)CO)C[C@H]2C)cc1 | 23.8
